Bioassay records: PubChem, several laboratories
RecA splice inh = Mtb RecA intein splicing inhibition; P9WHJ3; cell-free RecA intein splicing, fluorescence; inhibition, % (test concentration not listed); 290,000 compounds, 0.75% hits; in the data active means inhibition above about 30%; inconclusive means no clear call, values can overlap the other calls
Target sequence (P9WHJ3 whole entry, looked up, canonical isoform): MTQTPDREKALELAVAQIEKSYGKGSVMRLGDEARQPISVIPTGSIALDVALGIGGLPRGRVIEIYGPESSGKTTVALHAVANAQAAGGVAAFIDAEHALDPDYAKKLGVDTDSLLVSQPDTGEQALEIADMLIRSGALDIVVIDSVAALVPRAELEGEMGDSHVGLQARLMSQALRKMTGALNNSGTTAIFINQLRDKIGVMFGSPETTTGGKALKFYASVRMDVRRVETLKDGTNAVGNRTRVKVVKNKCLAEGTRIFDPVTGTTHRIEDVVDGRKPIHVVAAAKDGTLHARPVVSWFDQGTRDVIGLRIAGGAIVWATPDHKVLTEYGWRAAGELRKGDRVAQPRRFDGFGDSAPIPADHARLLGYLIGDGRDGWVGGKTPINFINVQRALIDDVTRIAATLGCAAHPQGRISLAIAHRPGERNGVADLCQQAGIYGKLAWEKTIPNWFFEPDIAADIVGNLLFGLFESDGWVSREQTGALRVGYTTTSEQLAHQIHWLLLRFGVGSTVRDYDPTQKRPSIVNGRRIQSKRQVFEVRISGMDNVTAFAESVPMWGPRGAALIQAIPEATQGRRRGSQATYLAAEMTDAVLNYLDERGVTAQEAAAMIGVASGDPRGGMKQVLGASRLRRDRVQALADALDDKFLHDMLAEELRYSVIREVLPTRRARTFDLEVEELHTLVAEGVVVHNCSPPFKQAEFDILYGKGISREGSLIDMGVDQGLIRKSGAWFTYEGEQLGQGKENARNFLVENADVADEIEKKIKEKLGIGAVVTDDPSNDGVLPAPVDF
Mtb hypoxia inh = reduces hypoxia-regulated biosensor signal in M. tuberculosis; M. tuberculosis hypoxia-regulated fluorescent reporter, fluorescence; fluorescence inhibition, % (no concentration beside the values); 300,000 compounds, 0.1% hits; in the data active means fluorescence inhibition mostly above about 23%, no sharp cut-off; inactive means mostly below about 17%
UGM FP inh = Mtb UDP-galactopyranose mutase inhibition; 320,000 compounds, 0.06% hits; P9WIQ1; AID 504406; inhibition, % at 10 µM; purified UGM, fluorescence polarization probe displacement; in the data active means inhibition above about 10%, passing the limit was not always enough; inconclusive means no clear call, values can overlap the other calls
Rv3671c inh = inhibits the M. tuberculosis serine protease Rv3671c; P9WHR9; inhibition, % at 5.96 µM; 320,000 compounds, 0.048% hits; AID 2606; in the data active means inhibition above about 38%;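 further: extracellular domain of Rv3671c used as enzyme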
Mtb betalactam = beta-lactam sensitization of Mtb H37Rv | AID 434955 | inhibition, % at 25 µM | M. tuberculosis H37Rv growth with meropenem, percent inhibition | 330,000 compounds, 0.27% hits; call rule not given here;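 further: growth measured after seven days incubation then overnight dye step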
Of the large screens only hits and unclear results are named; the others gave an inactive call. Most compounds without a hit are left out; they make up all but 0.77% or so of the library.

Cn1cnc([N+](=O)[O-])c1Sc1nnc(-c2cccnc2)n1C	RecA splice inh 39 (no result: Rv3671c inh)
COc1ccc(/C=C2\CCc3c2nc2ccccc2c3C(=O)O)cc1OC	none (no result: Mtb hypoxia inh)
Cc1nn(-c2ccccc2)c(C)c1C1C(C#N)=C(N)Oc2n[nH]c(C)c21 (configuration not stated)	RecA splice inh 63
CC1=NN(c2ccccc2)C(=O)/C1=C\c1c(C)[nH]n(-c2ccccc2)c1=O	none
CC(=O)Nc1ccc(NC(=O)Nc2cccc(Cl)c2)cc1	none
Cc1ccsc1/C=C1/SC(N2CCOCC2)=NC1=O	Mtb hypoxia inh 48 (no result: UGM FP inh)
CC(=O)N1CCC2(CC1)C(C#N)=C(N)Oc1c2sc2nc(C)cc(C)c12	none
Cc1ccc(S(=O)(=O)N(C)CC2Oc3ccc(NC(=O)Nc4c(C)noc4C)cc3CC(=O)N(C(C)CO)CC2C)cc1 (configuration not stated)	none (no result: RecA splice inh, UGM FP inh, Rv3671c inh, Mtb betalactam)
CCOC(=O)CN1C(=O)NC(c2cccc(C(F)(F)F)c2)C(C(=O)OC)C1C (configuration not stated)	none (no result: RecA splice inh, UGM FP inh, Rv3671c inh, Mtb betalactam)
O=C(NCc1ccc(Cl)cc1)c1ccc(CNc2c(N3CCOCC3)c(=O)c2=O)cc1	Mtb betalactam inconclusive
OCCc1ccc(O)cc1	none (no result: RecA splice inh, Mtb hypoxia inh)
Cc1c(N2C(=O)/C(=C/c3ccc(N(C)C)cc3)N(C)C2=S)c(=O)n(-c2ccccc2)n1C	Mtb hypoxia inh 40 (no result: RecA splice inh, UGM FP inh, Rv3671c inh, Mtb betalactam)
CCCCC1COCCS(=O)(=O)N1Cc1cccc(F)c1 (configuration not stated)	none (no result: RecA splice inh, UGM FP inh, Rv3671c inh, Mtb betalactam)
COC(=O)C1=C(c2c(C)noc2C)CC2CCC1N2C(=O)NC1CCCCC1 (configuration not stated)	none (no result: RecA splice inh, UGM FP inh, Rv3671c inh, Mtb betalactam)
CC(=O)NS(=O)(=O)c1ccc(Nc2ccc([N+](=O)[O-])c3nonc23)cc1	Mtb hypoxia inh 38
CC(C)NC(=O)C1C[C@@]1(C)C(NC(=O)OCc1ccccc1)c1ccccc1 (some centres not stated)	none (no result: RecA splice inh, UGM FP inh, Rv3671c inh, Mtb betalactam)
Oc1ccc(/C(Cc2ccc3ccccc3n2)=N\Nc2ccccc2)c(O)c1	RecA splice inh 47 (no result: Mtb hypoxia inh)
O=S(=O)(O)c1cccc(N=Nc2c(O)ccc3ccccc23)c1	Mtb hypoxia inh 36
CC1CCCC(C)N1C(=O)COC(=O)c1cccnc1Cl (configuration not stated)	Mtb hypoxia inh 34 (no result: RecA splice inh)
CC(=O)C(Sc1ncnc2c1nnn2-c1ccc(F)cc1)C(=O)N(C)C (configuration not stated)	RecA splice inh 40
COc1ccc(NC(=O)COc2ccc(/C=C/c3cc[n+](C)cc3)cc2OC)cc1	none
O=C(Cn1c(=O)cnc2ccccc21)Nc1cccc(S(=O)(=O)N2CCOCC2)c1	Mtb hypoxia inh 28 (no result: RecA splice inh)
O=C(CCCN1C(=O)/C(=C/c2ccccc2)SC1=S)Nc1ccc(C(=O)O)c(O)c1	RecA splice inh 38 (no result: Mtb hypoxia inh)
O=C(CCCN1C(=O)c2cccc3cccc(c23)C1=O)N1CCN(c2ccccc2O)CC1	none
OCCC1CC(O)C(O)[C@]2(CCc3ccccc3CO2)O1 (some centres not stated)	none (no result: RecA splice inh, UGM FP inh, Rv3671c inh, Mtb betalactam)
C#CCNC(=O)C1=CC(c2ccc(C#C)cc2)CC(OCc2ccc(CO)cc2)O1 (configuration not stated)	none (no result: RecA splice inh, UGM FP inh, Rv3671c inh, Mtb betalactam)
Cc1cc(C(=O)COc2cccc3cccnc23)c(C)n1C	UGM FP inh 16
COCCn1c(SCC(=O)NCc2ccc(F)cc2)nc2ccccc21	none
COc1nc(NC(C)C)nc(N(C#N)CN2C(=O)c3ccccc3S2(=O)=O)n1	RecA splice inh 61
CC(C)CC(NC(=O)c1nc[nH]c1C(=O)NC(c1ccccc1)c1ccccc1)C(=O)OCc1ccccc1 (configuration not stated)	none (no result: RecA splice inh, UGM FP inh, Rv3671c inh, Mtb betalactam)
COc1ccc(OC)c(/C=C2\Oc3cc(OCC(=O)N4CCC[C@H]4C(=O)O)ccc3C2=O)c1	UGM FP inh 12 (no result: Mtb hypoxia inh)
CC(O)C(C(=O)N1CCNCC1)n1cc(CCCCN)nn1 (configuration not stated)	none (no result: RecA splice inh, UGM FP inh, Rv3671c inh, Mtb betalactam)
CC(=O)c1cccc(NC(=O)CCCOc2ccc(C)cc2)c1	Mtb hypoxia inh active
N#CC1=C(N)Oc2n[nH]c(-c3ccccc3)c2C12C(=O)Nc1ccccc12 (configuration not stated)	none
O=C(OCC(=O)c1ccc(Cl)s1)c1cncc(Br)c1	Mtb hypoxia inh 29 (no result: RecA splice inh)
O=C(NN1C(=O)/C(=C/c2cc([N+](=O)[O-])ccc2O)SC1=S)c1ccccc1O	Rv3671c inh 52 (no result: Mtb hypoxia inh)
O=C(N=c1ccn(-c2nc3ccccc3nc2NS(=O)(=O)c2ccc(Cl)cc2)cc1)c1cccs1	UGM FP inh 17
Cn1c2ccccc2c(=O)n2c(=O)c3ccccc3cc12	RecA splice inh 93 (no result: Mtb hypoxia inh)
CCCCc1oc2ccccc2c1C(=O)c1cc(I)c(OCCN(CC)CC)c(I)c1	RecA splice inh 38 (no result: Mtb betalactam)
CC(NC(=O)c1nc[nH]c1C(=O)NCc1ccccc1)C(=O)OC(C)(C)C (configuration not stated)	none (no result: RecA splice inh, UGM FP inh, Rv3671c inh, Mtb betalactam)
CC1=C(C(=O)OCc2cc(C)on2)N2C(=O)C(NC(=O)OCc3cc(C)on3)C2SC1 (configuration not stated)	none (no result: RecA splice inh, UGM FP inh, Rv3671c inh, Mtb betalactam)
NC1=NCC(Cc2ccc(O)cc2)N1CCCCC1CCCCC1 (configuration not stated)	none (no result: RecA splice inh, UGM FP inh, Rv3671c inh, Mtb betalactam)
O=C1COc2ccc(C(=O)CCl)cc2N1	RecA splice inh 32 (no result: Mtb hypoxia inh, Mtb betalactam)
NC(=O)NN=Cc1cn(CC(=O)Nc2ccc(F)cc2)c2ccccc12	Mtb hypoxia inh 70 (no result: RecA splice inh, UGM FP inh, Rv3671c inh, Mtb betalactam)
Cn1cnc([N+](=O)[O-])c1NC(C)(C)C	none (no result: Mtb hypoxia inh)
COc1ccc2ccc3c(c2c1)N=CC1(O3)N(C)c2ccccc2C1(C)C (configuration not stated)	RecA splice inh 76
CCOc1ccccc1-c1c2cc(O)c(=O)cc-2oc2cc(O)c(O)cc12	Mtb hypoxia inh 37 (no result: RecA splice inh, UGM FP inh, Rv3671c inh, Mtb betalactam)
CC(C)CC(=O)O/N=C1\C(=O)N(Cc2ccc(Cl)cc2)c2ccc([N+](=O)[O-])cc21	Rv3671c inh 77 (no result: Mtb hypoxia inh)
Cc1cccc(N2CCN(C(=O)c3ccc4c(c3)NC(=O)C(CSCc3ccc(F)cc3)N4)CC2C)c1 (configuration not stated)	RecA splice inh 33 (no result: Mtb hypoxia inh)
CC(C)Sc1nc2c(c(=O)n(C)c(=O)n2C)n1Cc1ccc(Cl)cc1	Mtb hypoxia inh 38
Cc1ccc(-n2nc(C)c3c2OC(N)=C(C#N)C3c2ccc(F)cc2)cc1 (configuration not stated)	RecA splice inh 60
C=CCn1ccc(=NC=C(C#N)C#N)c2ccccc21	UGM FP inh 36 (no result: Mtb hypoxia inh)
Oc1ccc(/C(Cc2ccccn2)=N\Nc2ccccc2)c(O)c1	none (no result: Mtb hypoxia inh)
O=C(NCCc1ccc(Cl)cc1)c1ccc(CNc2c(N3CCOCC3)c(=O)c2=O)cc1	Mtb hypoxia inh 42
COc1cccc2c1-c1c(O)cccc1C2=O	none
CCOC(=O)c1nnc(-c2ccccc2)nc1NC	none
CC1CC2C3CC(F)C4=CC(=O)C=C[C@]4(C)[C@@]3(F)C(O)C[C@]2(C)[C@@]1(O)C(=O)CO (some centres not stated)	none (no result: RecA splice inh, UGM FP inh, Rv3671c inh, Mtb betalactam)
